RPL19A-GFP yeast: yeast TOR pathway RPL19A-GFP modulation. AID 2025. percent response vs DMSO, % at 10 µM. hit rate 0.3% among 330,000. S. cerevisiae RPL19A-GFP strain, flow cytometry, 3 h; stronger effect = lower value;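 active means percent response vs DMSO below 50%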;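 further: median channel GFP fluorescence of the barcoded RPL19A-GFP strain; ratio of sample median GFP to plate DMSO average so 100% = DMSO; lower means less RPL19A-GFP as with rapamycin TOR inhibition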
MEP2-GFP yeast: modulators of TOR pathway MEP2-GFP in S. cerevisiae; S. cerevisiae MEP2-GFP strain, flow cytometry GFP, 3 h; 100% = DMSO control level; GFP response vs DMSO, % at 10 µM; hit rate 0.51% among 330,000; AID 2016;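 active means GFP response versus DMSO above a set limit, roughly screen mean plus 3 SD, cut at about 180% in these data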;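 further: median GFP fluorescence of the barcode-gated MEP2-GFP cells per well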
CIT2-GFP yeast: alters CIT2-GFP fluorescence in TOR pathway yeast screen; S. cerevisiae CIT2-GFP strain, flow cytometry, 3 h; 100 means same as DMSO wells; GFP response vs DMSO, % at 10 µM; hit rate 0.065% among 320,000; AID 2029;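 active means GFP response relative to DMSO above a set limit, near the screen mean plus 3 SD, cut at about 150% in these data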;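 further: ratio of well median GFP fluorescence to mean of DMSO wells on the plate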
LAP4-GFP MLPCN: yeast TOR pathway LAP4-GFP modulation | S. cerevisiae LAP4-GFP multiplex, flow cytometry GFP, 3 h; median GFP as percent of DMSO wells | GFP response vs DMSO, % at 10 µM | hit rate 0.34% among 320,000 | AID 2023;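 active means GFP response vs DMSO above a set limit, about the screen mean plus 3 SD, cut at about 150% in these data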
AGP1-GFP MLPCN: modulators of TOR pathway AGP1-GFP in S. cerevisiae; S. cerevisiae AGP1-GFP multiplex flow cytometry, 3 h; GFP as percent of DMSO wells; hit rate 0.02% among 320,000; GFP response vs DMSO, % at 10 µM;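 active means GFP response relative to DMSO above a set limit, near screen average plus 3 SD, cut at about 150% in these data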;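 further: median GFP channel fluorescence of the gated AGP1 strain per well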
LAP4-GFP pick2: yeast LAP4-GFP modulation, second cherry pick; S. cerevisiae LAP4-GFP strain, flow cytometry GFP, 3 h; GFP response vs DMSO, % at 10 µM; hit rate 20% among 590; shares compounds with LAP4-GFP MLPCN;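 active means GFP signal as percent of the solvent control above about 150%, meaning raised reporter expression, limit read from the data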;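 further: ratio of well median GFP fluorescence to plate DMSO mean so 100% = DMSO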
MEP2-GFP pick2: reconfirmed MEP2-GFP TOR pathway modulator in yeast; GFP response vs DMSO, % at 10 µM; shares compounds with LAP4-GFP MLPCN; S. cerevisiae MEP2-GFP strain, flow cytometry GFP, 3 h; hit rate 10% among 590;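 active means GFP signal above 150% of the solvent control wells, that is a rise of more than half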;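 further: median channel GFP fluorescence of all gated yeast cells per well; ratio of median GFP to plate DMSO average so 100% = DMSO level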
RPL19A GFP CP2: second confirmation of modulators of TOR reporter RPL19A-GFP in yeast; hit rate 3% among 590; S. cerevisiae RPL19A-GFP strain, flow cytometry GFP, 3 h; stronger effect = lower value; 100% means same as DMSO wells; GFP response vs DMSO, % at 10 µM; shares compounds with LAP4-GFP MLPCN; AID 2623;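 active means under 65% GFP response relative to DMSO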;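 further: median GFP channel fluorescence per well over the all cells gate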
CIT2 GFP CP2: yeast CIT2-GFP TOR reporter modulation, second cherry pick. hit rate 8% among 590. AID 2624. S. cerevisiae CIT2-GFP strain, flow cytometry GFP, 3 h; DMSO control wells read 100%. shares compounds with LAP4-GFP MLPCN. GFP response vs DMSO, % at 10 µM;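 active means GFP response vs DMSO above about 150%, limit read from the data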;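 further: median green fluorescence per well over all gated yeast cells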
AGP1-GFP pick2: yeast AGP1-GFP TOR reporter modulation, second cherry pick; shares compounds with LAP4-GFP MLPCN; S. cerevisiae AGP1-GFP strain, flow cytometry GFP, 3 h; percent response vs DMSO, % at 10 µM; 590 tested, under 10 active; AID 2643;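 active means over 150 percent of DMSO response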;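 further: median GFP channel fluorescence over all cells without mother daughter split; sample median GFP divided by mean DMSO control so 100% equals DMSO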
Yeast autofluor: counter-screen for compound autofluorescence in yeast s288c cells | 610 tested, under 10 active | AID 2757 | fluorescence change (kMESF span) at 33 µM | S. cerevisiae s288c, 520 nm autofluorescence, flow cytometry, 3 h; stronger effect = higher value; zero means same as solvent-only cells | shares compounds with LAP4-GFP MLPCN;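 active means fluorescence span over the dose series, or activity score, above about 33, limit read from the data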
Yeast autofl DR: yeast s288c autofluorescence artifact in dose response | S. cerevisiae s288c parental, compound autofluorescence, flow cytometry, 3 h | 110 tested, under 10 active | fluorescence change (span) at 33 µM | shares compounds with LAP4-GFP MLPCN | AID 488829;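 active means fluorescence change span, or the activity score built from it, above 25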
TORC1 bypass: compounds blocking wildtype yeast growth but not TORC1 bypass cells. shares compounds with LAP4-GFP MLPCN. S. cerevisiae BY4741 spot growth rating, 48-72 h; stronger effect = lower value. growth rating (0-3) at 30 µM. 120 tested, under 10 active;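 active means growth rating at most 1 for wild type yeast while the TORC1 bypass strain still grows fully, rated 3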
* = called active by the depositor; · = not tested or not shown; [ ] = another dose, or the depositor's remark. An excerpt weighted towards active compounds, which were near 0.92% of everything screened.

SMILES | RPL19A-GFP yeast | MEP2-GFP yeast | CIT2-GFP yeast | LAP4-GFP MLPCN | AGP1-GFP MLPCN | LAP4-GFP pick2 | MEP2-GFP pick2 | RPL19A GFP CP2 | CIT2 GFP CP2 | AGP1-GFP pick2 | Yeast autofluor | others
CCCN1CCC(NC(=O)C2CC=CCC2C(=O)O)CC1 (stereo unspecified) | 102 | 101 | 106 | 99 | 99 | · | · | · | · | · | ·
O=C(CCCNC(=O)c1ccc(Cl)cc1)Nc1ccccc1F | 107 | 113 | 102 | 100 | 110 | · | · | · | · | · | ·
C=CCN1C(=O)c2ccc(C(=O)N(C)CC(=O)Nc3ccc(OCC)c(OCC)c3)cc2C1=O | 107 | 104 | 98 | 107 | 115 | · | · | · | · | · | ·
CCN(CC)c1ccc(/C=C2\C(=O)c3ccc(C(=O)O)cc3C2=O)cc1 | 115 | 323* | 228* | 235* | 116 | 277* | 391* | 121 | 263* | 106 | 8.9
COCCSc1ccccc1C(=O)NCc1cccnc1 | 93 | 96 | 95 | 104 | 100 | · | · | · | · | · | ·
Cc1ccc(Cl)cc1NC(=O)CN1C(=O)NC(C)(C2CC2)C1=O (stereo unspecified) | 84 | 108 | 99 | 151* | 102 | 102 | 103 | 99 | 106 | 102 | ·
CC(CCN1CCN(c2ccc(F)cc2)CC1)c1ccccc1 (stereo unspecified) | 106 | 114 | 109 | 97 | 103 | · | · | · | · | · | ·
Oc1c(I)cc(I)c2cccnc12 | 100 | 111 | 148 | 238* | 96 | 167* | 147 | 82 | 113 | 94 | 1.2 | Yeast autofl DR=0.9;TORC1 bypass=3
Cc1sc(/C=C2\C(=O)ON=C2c2ccccc2)cc1Br | 103 | 103 | 98 | 91 | 91 | 99 | 102 | 98 | 106 | 99 | 0
CCCNc1nc(C)cc(-c2cc(C(=O)Nc3ccccc3)on2)n1 | 100 | 94 | 94 | 104 | 89 | 102 | 108 | 97 | 101 | 104 | ·
O=C(COC(=O)C1=COCCO1)Nc1cc(Cl)c(Cl)cc1Cl | 95 | 96 | 84 | 96 | 91 | · | · | · | · | · | ·
NC(=S)NN=C1c2cc(S(=O)(=O)N3CCOCC3)ccc2-c2ccc(S(=O)(=O)N3CCOCC3)cc21 | 98 | 98 | 97 | 98 | 99 | · | · | · | · | · | ·
Nc1nc(Nc2ccccc2)nc(Nc2cccc(F)c2)c1[N+](=O)[O-] | · | · | · | · | · | · | · | · | · | · | · | Yeast autofl DR=0.26;TORC1 bypass=3
CCN(CC)S(=O)(=O)c1ccc(N2CCCCC2)c(NC(=O)C2=COCCO2)c1 | 90 | 99 | 84 | 101 | 98 | · | · | · | · | · | ·
O=C1ON=C(c2ccccc2)/C1=C/c1ccc(O)cc1 | 100 | 95 | 113 | 116 | 90 | · | · | · | · | · | ·
Cc1ccc(S(=O)(=O)Nc2cccnc2Oc2ccc(Cl)cc2)cc1 | 106 | 103 | 88 | 111 | 114 | · | · | · | · | · | ·
Cc1cc(C)cc(OC(=O)COc2ccccc2C)c1 | 100 | 102 | 99 | 111 | 101 | · | · | · | · | · | ·
O=C(Nc1ccc(Nc2ccccc2)cc1)C(Cl)Cl | 98 | 87 | 74 | 109 | 87 | · | · | · | · | · | ·
CNc1nc(N)c([N+](=O)[O-])c(NCc2ccccc2)n1 | 104 | 104 | 102 | 91 | 106 | · | · | · | · | · | · | Yeast autofl DR=0;TORC1 bypass=3
CN1CCN(C(=O)c2cc(COc3c(F)cccc3F)on2)CC1c1ccccc1 (stereo unspecified) | 96 | 101 | 87 | 158* | 119 | 141 | 163* | 109 | 115 | 110 | 1.7 | Yeast autofl DR=0.87;TORC1 bypass=0
COc1ccc(C2=NS(=O)(=O)N(C)C(C(=O)NCc3ccc4c(c3)OCO4)=C2)cc1OC | 98 | 103 | 100 | 100 | 103 | · | · | · | · | · | ·
C[n+]1cccc2c(Br)ccc([O-])c21 | 101 | 103 | 100 | 111 | 108 | · | · | · | · | · | ·
CC(C)NC(=O)c1onc(CSc2ccc(Cl)cc2)c1C(=O)NC(C)C | 94 | 89 | 88 | 127 | 83 | · | · | · | · | · | ·
Cc1ccc2[nH]cc(/C=C/c3cc[n+](C)cc3)c2c1 | 115 | 217* | 147 | 151* | 105 | · | · | · | · | · | 5.4
O=C(Nc1ccncc1)c1cc(F)cc(F)c1 | 90 | 91 | 95 | 93 | 95 | · | · | · | · | · | ·
SMILES | RPL19A-GFP yeast | MEP2-GFP yeast | CIT2-GFP yeast | LAP4-GFP MLPCN | AGP1-GFP MLPCN | LAP4-GFP pick2 | MEP2-GFP pick2 | RPL19A GFP CP2 | CIT2 GFP CP2 | AGP1-GFP pick2 | Yeast autofluor | others
CCSc1ccc(-c2nn(-c3ccccc3)cc2/C=C(/C#N)C(=O)NCCCOC)cc1 | 105 | 525* | 186* | 186* | 83 | 96 | 96 | 101 | 114 | 97 | ·
COc1ccc(CN2CCN(C(=O)CCC(=O)Nc3nnc(C4CCCCC4)s3)CC2)cc1F | 92 | 98 | 97 | 108 | 107 | · | · | · | · | · | ·
O=C(CC(=O)c1ccccc1)Nc1ccc(Cl)cc1 | 114 | 122 | 103 | 127 | 106 | 100 | 103 | 103 | 92 | 98 | ·
O=C1CCN(S(=O)(=O)c2ccccc2)CCN1CCOCc1ccc(F)cc1 | 81 | 190* | 108 | 179* | 108 | 97 | 95 | 98 | 103 | 99 | 0
CC1(C(=O)NC(=S)NNC(=O)c2ccncc2)CCCCC1 | 74 | 543*[may fluoresce green] | 227*[may fluoresce green] | 160*[may fluoresce green] | 156*[may fluoresce green] | 102 | 105 | 100 | 107 | 98 | 0.2
Cc1cccc(OCCN2CSC(=S)N(C)C2)c1 | 84 | 99 | 83 | 160* | 103 | · | · | · | · | · | 0.3
NC(=O)COc1ccc(C(=O)/C=C2/C(=O)Nc3ccccc32)cc1 | 94 | 91 | 109 | 103 | 105 | · | · | · | · | · | 0.91
COc1ccc(OC)c(/C=C/C(=O)c2ccc3c(c2)OCCO3)c1 | 104 | 97 | 94 | 89 | 95 | · | · | · | · | · | ·
CC(Sc1nnc(C(C)Oc2ccccc2F)o1)C(=O)NCc1ccc2c(c1)OCO2 (stereo unspecified) | 100 | 98 | 103 | 105 | 106 | · | · | · | · | · | ·
O=C(O)c1ccc(NCc2cccc(Br)c2)cc1 | 88 | 88 | 70 | 159* | 76 | 116 | 103 | 98 | 109 | 87 | ·

High-throughput results: PubChem, NMMLSC
